Compound activity deposited in PubChem by several laboratories.
A selection: hits, their analogues and other compounds. The true share with any hit is near 1.8%.
VHR inh abs: DUSP3 (human) phosphatase inhibition | P51452 | recombinant VHR phosphatase, pNPP absorbance | inhibition, % at 13.3 µM | 290,000 tested, 0.52% active; in the data active means inhibition above about 50%
Target sequence (P51452 whole entry, looked up): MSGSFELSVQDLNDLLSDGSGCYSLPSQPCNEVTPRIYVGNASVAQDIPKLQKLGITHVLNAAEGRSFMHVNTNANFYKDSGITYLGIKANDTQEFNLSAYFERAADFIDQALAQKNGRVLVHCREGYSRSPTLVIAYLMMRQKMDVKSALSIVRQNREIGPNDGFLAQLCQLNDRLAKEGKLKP
Y pestis TopoI: inhibitors of Yersinia pestis topoisomerase I. Y. pestis Topo-I cleavage product accumulation, plate reader. activity, % at 10 µM. 360,000 tested, 0.064% active. AID 504884; in the data active means activity above about 50%, passing the limit was not always enough
BH1578 lux ind: inducers of Vibrio cholerae quorum light production without autoinducers; activation, % at 18.7 µM; V. cholerae BH1578 lux reporter, luminescence, 6 h; 350,000 tested, 0.16% active; in the data active means activation mostly above about 9.7%, no sharp cut-off
PrPC surface inh: reduces human prion protein on the cell surface. P04156. cell surface PrPC, TR-FRET read-out. inhibition, % at 13.8 µM. 370,000 tested, 0.43% active; in the data active means inhibition above about 24%
MazF activator: increases E. coli MazEF RNase cleavage of RNA; activation, % at 20 µM; 350,000 tested, 0.32% active; P0AE70; AID 504720; FAM/BHQ RNA-DNA oligo cleavage fluorescence, 5 h; in the data active means activation above about 50%
Target sequence (P0AE70 whole entry, looked up): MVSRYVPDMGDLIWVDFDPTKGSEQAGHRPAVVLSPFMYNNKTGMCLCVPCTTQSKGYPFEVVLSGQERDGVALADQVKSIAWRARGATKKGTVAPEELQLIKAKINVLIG
CCHF vOTU inh-1: CCHFV vOTU protease inhibition. Pep-AMC fluorescence. inhibition, % at 11.5 µM. 370,000 tested, 0.55% active. AID 651958
CCHF vOTU inh-2: confirmation of CCHF virus vOTU protease inhibitors; shares compounds with CCHF vOTU inh-1; Recombinant CCHFV vOTU, Pep-AMC fluorescence; inhibition, % at 11.5 µM; 1,900 tested, 17% active; AID 686976
Of the large screens only hits and unclear results are named; the others gave an inactive call (follow-up assays come after a bar, where shown). Unless noted, no stated cut-off is given here; in the data, active means inhibition above about 30%; inactive means the rest.

CN1CCCN(C(=O)CSc2nnc(-c3cccnc3)n2C2CCCCC2)CC1	none (no result: VHR inh abs, Y pestis TopoI, BH1578 lux ind, MazF activator)
[O-][n+]1cccc2cccc(O)c21	none (no result: VHR inh abs)
COc1ccc(CCNC(=O)CCCn2c(=S)[nH]c3cc4c(cc3c2=O)OCO4)cc1OC	none (no result: VHR inh abs)
COc1ccc(Cl)cc1S(=O)(=O)Nc1ccncc1	none
COc1cc(/C=C2/C(=O)N(c3ccc(C(=O)O)cc3)N=C2C)cc(OC)c1O	CCHF vOTU inh-1 67 | CCHF vOTU inh-2 inactive
Cc1ccc(S(=O)(=O)N2CCOCC2)cc1C(=O)OCC(=O)Nc1ccc2[nH]c(=O)[nH]c2c1	none (no result: VHR inh abs)
CC1(C(=O)NCc2cccc(C(F)(F)F)c2)CCN1Cc1cc2ccccc2o1 (centres undefined)	none (no result: VHR inh abs, MazF activator)
Cc1ccc(S(=O)(=O)N2[C@@H](c3ccc(Br)cc3)C(C(=O)O)=CC[C@H]2c2ccc(Cl)cc2)cc1	CCHF vOTU inh-1 39 (no result: VHR inh abs) | CCHF vOTU inh-2 inactive
CC1CCCN(c2ccc(C(=O)NCc3ccc4c(c3)OCO4)cc2[N+](=O)[O-])C1 (centres undefined)	CCHF vOTU inh-1 31 | CCHF vOTU inh-2 inactive
COc1cc(/C=C2\C(=O)N(c3cccc(C(=O)O)c3)N=C2C)ccc1OCc1ccccc1	none (no result: VHR inh abs)
CC(C)(C)OC(=O)N1CCCC(C(=O)Nc2cccc(C(=O)NCCCCc3ccccc3)c2)C1 (centres undefined)	CCHF vOTU inh-1 35 (no result: VHR inh abs) | CCHF vOTU inh-2 inactive
Cc1ccc(OCc2nnc(SCC(=O)Nc3cccc4ccccc34)n2Cc2ccco2)cc1	none (no result: VHR inh abs, Y pestis TopoI, BH1578 lux ind, MazF activator)
O=[N+]([O-])c1cc(S(=O)(=O)c2ccc(O)c([N+](=O)[O-])c2)ccc1O	CCHF vOTU inh-1 43 | CCHF vOTU inh-2 inactive
COc1cc(/C=C2\C(=O)N(c3ccc(S(N)(=O)=O)cc3)N=C2C)ccc1OC(=O)c1ccco1	CCHF vOTU inh-1 48 | CCHF vOTU inh-2 inactive
CCNC(=O)N1CCN(c2ccc(N3CCN(C(=O)NCC)[C@H](C)C3)c(C)c2)[C@H](C)C1	none (no result: VHR inh abs, Y pestis TopoI, BH1578 lux ind, MazF activator)
CCCCn1c(N)c(N(CC)C(=O)c2ccccc2F)c(=O)[nH]c1=O	CCHF vOTU inh-1 33 | CCHF vOTU inh-2 inactive
Cc1ccc([C@@H]2CC=C(C(=O)O)[C@H](c3ccc(Br)cc3)N2S(=O)(=O)c2ccccc2C)cc1	CCHF vOTU inh-1 39 (no result: VHR inh abs) | CCHF vOTU inh-2 inactive
COC(=O)c1cc(NS(=O)(=O)c2ccc(N3CCC(C)CC3)c([N+](=O)[O-])c2)cc(C(=O)OC)c1	CCHF vOTU inh-1 34 | CCHF vOTU inh-2 inactive
Cc1ccc2[nH]c3c(c2c1)CCC3=O	none
CC(=O)Nc1cc(-c2cccc(N)c2)cn2c(-c3ccccc3)cnc12	none (no result: VHR inh abs, MazF activator)
Cc1ccc(S(=O)(=O)Nc2nc3c(s2)C(=O)CC(C)(C)C3)cc1	CCHF vOTU inh-1 30 | CCHF vOTU inh-2 inactive
CC[n+]1c(-c2ccccc2)c2cc(N)ccc2c2ccc(N)cc21	CCHF vOTU inh-1 91 (no result: VHR inh abs) | CCHF vOTU inh-2 90
O=C(CSc1nnc(-c2ccncc2)n1-c1ccc(Br)cc1)c1ccccc1	none (no result: VHR inh abs, Y pestis TopoI, BH1578 lux ind, MazF activator)
CC(C)CC(=O)Nc1ccc(C(=O)COC(=O)CN2C(=O)NC3(CCCCC3C)C2=O)cc1 (centres undefined)	none (no result: VHR inh abs)
CC(=O)c1sc(NC(=O)c2ccc(C(C)(C)C)cc2)nc1C	none
O=C(N[C@@H](Cc1cccnc1)C(=O)N1CCC[C@H]1C(=O)NCc1ccccc1)c1ccccc1	none (no result: VHR inh abs, Y pestis TopoI, BH1578 lux ind, MazF activator)
CC1(C(=O)NCc2cccc(C(F)(F)F)c2)CCN1Cc1ccc(-c2ccccc2)o1 (centres undefined)	CCHF vOTU inh-1 34 (no result: VHR inh abs, MazF activator) | CCHF vOTU inh-2 inactive
CCOC(=O)c1c(C)[nH]c(C(=O)CN(C)CC(=O)Nc2ccccc2C(F)(F)F)c1C	CCHF vOTU inh-1 31 (no result: VHR inh abs) | CCHF vOTU inh-2 inactive
Cc1cc(C)cc(N2C(=O)NC(=O)/C(=C\c3cccn3-c3ccc(Cl)cc3)C2=O)c1	none
C[C@@H]1CC[C@H]2C(=O)N3[C@@H](CC[C@@H](C)[C@@H]3c3ccc(Br)cc3)C(=O)N2[C@H]1c1ccc(Br)cc1	none
Cc1ccc2[nH]c3c(c2c1)CCc1cn[nH]c1-3	CCHF vOTU inh-1 38 | CCHF vOTU inh-2 inactive
CCn1nccc1C(=O)Nc1ccc(C(=O)OC(C)C)cc1	none
Cc1ccc(N(C(=O)CCC(=O)Nc2cc(C)on2)C(C(=O)NC2CCCC2)c2cccs2)cc1 (centres undefined)	none
CCSC1=N/C(=C\c2ccccc2)C(=O)N1c1ccc(OC)cc1	CCHF vOTU inh-1 30 | CCHF vOTU inh-2 inactive
CCOC(=O)c1cccc(NC(=O)CN(C)S(=O)(=O)c2cc3ccccc3s2)c1	none (no result: VHR inh abs, Y pestis TopoI, BH1578 lux ind, MazF activator)
CCC(O)c1c(-c2ccccc2)nn(C)c1Cl (centres undefined)	CCHF vOTU inh-1 31 | CCHF vOTU inh-2 inactive
Nc1c(N(Cc2ccco2)C(=O)COc2ccccc2Cl)c(=O)[nH]c(=O)n1Cc1ccccc1	CCHF vOTU inh-1 31 (no result: VHR inh abs) | CCHF vOTU inh-2 inactive
O=C(COC(=O)COc1ccccc1Cl)Nc1ccccc1OC(F)F	CCHF vOTU inh-1 33 | CCHF vOTU inh-2 inactive
CCOC(=O)N1CCN(c2ccc(C(C)=O)cc2F)CC1C (centres undefined)	CCHF vOTU inh-1 31 | CCHF vOTU inh-2 inactive
CC(=O)N(C)c1ccc(OCC(O)Cn2c3ccc(Cl)cc3c3cc(Cl)ccc32)cc1 (centres undefined)	CCHF vOTU inh-1 31 | CCHF vOTU inh-2 inactive
COc1cc(-c2coc3c(C(=O)NCc4ccccc4)cccc23)ccc1O	CCHF vOTU inh-1 41 (no result: VHR inh abs, MazF activator) | CCHF vOTU inh-2 inactive
COc1cc(/C=C2\C(=O)N(c3ccccc3)N=C2C)ccc1Oc1ccc([N+](=O)[O-])cc1[N+](=O)[O-]	CCHF vOTU inh-1 48 | CCHF vOTU inh-2 inactive
Cc1[nH]ccc2cc3nc4ccccc4c3cc12	none (no result: VHR inh abs)
COc1cc(N)c2ncccc2c1Cl	CCHF vOTU inh-1 97 (no result: VHR inh abs) | CCHF vOTU inh-2 inactive
Nc1nc2c(ncn2[C@@H]2O[C@H](C(=O)NC3CCCCC3)[C@@H](O)[C@H]2O)c(=O)[nH]1	none (no result: VHR inh abs, Y pestis TopoI, BH1578 lux ind, MazF activator)
COC(=O)C1CCCN(C(=O)C2CCN(S(=O)(=O)c3ccccc3[N+](=O)[O-])CC2)C1 (centres undefined)	none (no result: VHR inh abs, Y pestis TopoI, BH1578 lux ind, MazF activator)
Cc1ccc([C@H]2C(C(=O)O)=CC[C@@H](c3ccc(Cl)c(Cl)c3)N2S(=O)(=O)c2ccc(C)cc2)cc1	CCHF vOTU inh-1 40 (no result: VHR inh abs) | CCHF vOTU inh-2 inactive
CCN(Cc1cnn(C)c1)C(=O)c1ccc2nc(Cc3cccc(Cl)c3)oc2c1	none
COC(=O)CC#C[C@@H](C)[C@H](NS(=O)(=O)c1ccc(C)cc1)C(C)(C)C	none (no result: VHR inh abs, Y pestis TopoI, BH1578 lux ind, MazF activator)
Oc1ccc(C=Nc2ccc3ncccc3c2)c(O)c1	none (no result: Y pestis TopoI, BH1578 lux ind, PrPC surface inh, MazF activator, CCHF vOTU inh-1)
CC(C)[C@H](NC(=O)[C@H]1N2C(=O)c3ccccc3C2SC1(C)C)C(=O)NCc1ccco1 (some centres undefined)	none
Cc1cc(OCC(O)CNC(C)(C)C)ccc1Cl (centres undefined)	none
COc1ccc(C2(c3ccc(OC)cc3)NC(=O)N(CC(=O)N(C)C3CCC(C)CC3)C2=O)cc1 (centres undefined)	CCHF vOTU inh-1 30 (no result: VHR inh abs) | CCHF vOTU inh-2 inactive
